± gives the standard deviation of the averaged measurements.
Key:
[1] = system: DLD1; test: cell viability (CellTiter-Glo) relative to plate median (fraction of plate median); higher = more viable cells; details: 5 µM; treatment time 24 h; reporter: 7TFP
Summary of the method: (§1)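 Values are well luminescence normalised to the plate median, from either a firefly luciferase or a CellTiterGlo readout on parallel plates. The cells, colorectal cancer lines stably transduced with lentiviral 7TFP or TCF4/Wnt firefly luciferase reporters, were treated with library compounds at a final 5 µM for 24 h. The mean of two independent replicates is listed.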

[2] = system: HCT116; test: as above; details: 5 µM; treatment time 24 h; reporter: TCF4/Wnt
Summary of the method: as §1

[3] = system: SW480; test: as above; details: 5 µM; treatment time 24 h; reporter: 7TFP
Summary of the method: as §1

[4] = system: DLD1; test: TCF/Wnt firefly luciferase reporter signal relative to plate median (fraction of plate median); higher = higher Wnt reporter signal; details: 5 µM; treatment time 24 h; reporter: 7TFP
Summary of the method: as §1

[5] = system: SW480; test: as above; details: 5 µM; treatment time 24 h; reporter: 7TFP
Summary of the method: as §1

Row | Compound | cell viability [1] | cell viability [2] | cell viability [3] | TCF/Wnt firefly luciferase reporter signal [4] | TCF/Wnt firefly luciferase reporter signal [5]
1 | CC[N+]1(C)CCCC(OC(=O)C(O)(c2ccccc2)c2ccccc2)C1 (stereo not given) | 0.945 ± 0.0014 | 0.949 ± 0.087 | 0.933 ± 0.091 | 0.857 ± 0.0071 | 0.958 ± 0.06
2 | CN(C)C(=O)Oc1cccc([N+](C)(C)C)c1 | 1.06 ± 0.089 | 0.979 ± 0.017 | 1.01 ± 0.017 | 1.03 ± 0.15 | 1.09 ± 0.021
3 | C=C[C@H]1CN2CC[C@H]1C[C@@H]2[C@@H](O)c1ccnc2ccccc12 | 1.02 ± 0.055 | 0.963 ± 0.021 | 0.984 ± 0.023 | 1.03 ± 0.028 | 0.926 ± 0.014
4 | C/C=C\C(=O)O[C@@H]1C[C@H]2O[C@@H]3C=C(C)C(=O)C[C@]3(C)[C@]1(C)[C@]21CO1 [Trichothecin] | 0.922 ± 0.018 | 0.807 ± 0.025 | 0.945 ± 0.023 | 0.733 ± 0.1 | 0.832 ± 0.067
5 | CC1(C)C2C[C@@H](O)[C@]3(C)C(CC[C@@]4(C)[C@H](c5ccoc5)OC(=O)[C@H]5O[C@]543)[C@@]2(C)[C@@H](O)C[C@H]1O (stereo not given in full) | 1.02 ± 0.071 | 0.963 ± 0.081 | 0.989 ± 0.0057 | 1.07 ± 0.18 | 0.936 ± 0.055
6 | CN[C@@H]1[C@@H](O)[C@@H](O[C@@H]2[C@@H](O)[C@H](O[C@H]3O[C@H]([C@@H](C)O)[C@@H](O)[C@H](O)[C@H]3N)[C@@H](N)C[C@H]2N)OC[C@]1(C)O | 1.075 ± 0.0071 | 1.04 ± 0.035 | 1.08 ± 0.071 | 0.964 ± 0.12 | 1.08 ± 0.085
7 | COc1c2c(c(CC=C(C)C)c3oc(=O)c(-c4ccc(O)cc4)c(O)c13)OC(C)(C)C=C2 | 0.9495 ± 0.0021 | 0.985 ± 0.064 | 1.01 ± 0.035 | 0.969 ± 0.016 | 0.985 ± 0.012
8 | COC1=C[C@]23CCCN2CCc2cc4c(cc2[C@@H]3[C@@H]1O)OCO4 | 0.98 ± 0.14 | 1.01 ± 0.035 | 1.01 ± 0.021 | 0.997 ± 0.32 | 0.953 ± 0.067
9 | NC(=O)c1cc([N+](=O)[O-])cc([N+](=O)[O-])c1 | 1.01 ± 0.015 | 1.01 ± 0.093 | 0.98 ± 0.016 | 1.06 ± 0.05 | 0.923 ± 0.14
10 | COc1cc([C@@H]2c3cc4c(cc3[C@H](OC(C)=O)[C@H]3COC(=O)[C@H]23)OCO4)cc(OC)c1OC | 0.91 ± 0.17 | 0.567 ± 0.042 | 1.205 ± 0.0071 | 0.759 ± 0.0078 | 0.702 ± 0.02
11 | CC(CC(C(N)=O)(c1ccccc1)c1ccccc1)N(C)C (stereo not given) | 0.995 ± 0.022 | 1.08 ± 0.035 | 1.01 ± 0.026 | 1 ± 0.014 | 1.01 ± 0.028
12 | COC(=O)NC(=S)Nc1ccccc1NC(=S)NC(=O)OC | 0.944 ± 0.071 | 0.966 ± 0.09 | 0.973 ± 0.0071 | 1.17 ± 0.042 | 1.02 ± 0.31
13 | COC(=O)C1=CCCN(C)C1 | 0.991 ± 0.13 | 1.07 ± 0.042 | 1.1 ± 0.099 | 1.07 ± 0.11 | 1.05 ± 0.064
